# Experimental data: PubChem BioAssay (NCI)
# The panel holds about 83,000 compounds, 20% with a hit somewhere; the sample as a whole holds those more often.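 Each cell line was grown in a 96-well plate and treated with one concentration of compound for 48 hours. Values below 10 were considered active.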 Unmarked numbers belong to inactive results. Calls of active or inactive are those of the source.
# How the values were obtained:
# Assay in all cases: NCI-60 one-dose screen, 48 h (100 = growth as untreated, 0 = no growth, -100 = all killed)
# Settings in all cases: 10 µM unless noted
# NCI-H23 lung = test system: NCI-H23 lung
# NCI-H226 lung = test system: NCI-H226 lung
# NCI-H322M lung = test system: NCI-H322M lung
# HOP-62 NSCLC = test system: HOP-62 NSCLC
# NCI-H460 lung = test system: NCI-H460 lung
# HOP-92 NSCLC = test system: HOP-92 NSCLC
# NCI-H522 lung = test system: NCI-H522 lung
# A549/ATCC NSCLC = test system: A549/ATCC NSCLC
# 786-0 renal = test system: 786-0 renal
# COLO 205 colon = test system: COLO 205 colon
Structure (SMILES),growth (NCI-H23 lung),growth (NCI-H226 lung),growth (NCI-H322M lung),growth (HOP-62 NSCLC),growth (NCI-H460 lung),growth (HOP-92 NSCLC),growth (NCI-H522 lung),growth (A549/ATCC NSCLC),growth (786-0 renal),growth (COLO 205 colon)
O=C(Nc1cccc(-n2cc(-c3ccncc3)c(-c3ccc(Cl)c(O)c3)n2)c1)Nc1ccc(Cl)c(Cl)c1,13.5%,24.7%,40.6%,34.4%,6.5% (active),-20.2% (active),-6.8% (active),4.51% (active),30.1%,30.2%
Cc1ccc(NS(=O)(=O)c2cc(C)ccc2C)cc1,59.2%,79.1%,88.7%,49.3%,14.4%,39.6%,11.5%,33.5%,61%,32.8%
COc1cc(-c2ncn(/C=C\C(=O)OC(C)C)n2)cc(C(F)(F)F)c1,17.5%,-47% (active),0.838% (active),-18.5% (active),-31.7% (active),7.61% (active),-70.9% (active),12.9%,9.65% (active),-62.2% (active)
COc1cc(/C=C/C(=O)c2ccc(Nc3ncnc4cc(OC)c(OC)cc34)cc2)cc(OC)c1,94.7%,113%,105%,116%,109%,76.4%,92.4%,84.9%,92.3%,117%
Cc1csc(NC(c2ccccc2)c2c(C)nc3ccccn23)n1 (stereo not given),95.6%,94.8%,104%,95.4%,102%,68.4%,95.3%,99.1%,100%,106%
O=C1c2ccccc2-c2ccccc2C1(Cl)Cl,-20.8% (active),88.4%,86.7%,-98% (active),4.08% (active),-78.4% (active),-88.6% (active),-21.2% (active),103%,92.3%
Cc1cc(N/N=C/c2nc(-c3ccccc3)oc2C)c2cc(Br)ccc2n1,88.6%,88.3%,94.3%,87.5%,73.6%,71.9%,80.6%,87%,86.7%,85.6%
O=[N+]([O-])c1ccc(-c2cn(-c3ccccc3)c(-c3ccccc3)n2)cc1,78.7%,95.4%,40.5%,62.4%,35.3%,81.2%,44.6%,55.6%,92.5%,101%
COc1ccc(/C=N\NC(=O)CN2CCN(c3cc4c(cc3F)c(=O)c(C(=O)N/N=C/c3ccc(OC)c(OC)c3)cn4C3CC3)CC2)cc1OC,-32% (active),52.1%,11.1%,9.47% (active),3.65% (active),-2.77% (active),7.49% (active),48.6%,45.4%,7.74% (active)
COc1ccc(-c2c(N)n[nH]c2-c2cc(OC)c3c(c2)OCCO3)cc1,87.6%,93.3%,107%,78.3%,83%,87.6%,12.5%,56%,88.9%,66.8%
COc1cc(C2CC(c3ccc4c(c3)OCO4)=NN2C(C)=O)cc(OC)c1OC (stereo not given),44.3%,52.4%,-12.9% (active),35.5%,10.7%,74.6%,-29.8% (active),36%,42.1%,-12.8% (active)
Cc1ccc(S(=O)(=O)Nc2c(Br)cc(Br)cc2C(N)=O)cc1,96%,102%,88.4%,109%,105%,94.4%,115%,117%,101%,103%
CCC(=O)OC1=CN2C(=NC(c3ccc(N)cc3)=CC2c2cc(OC)c(OC)c(OC)c2)S1 (stereo not given),84.8%,75%,63%,48.1%,16.7%,48.4%,40.6%,39.2%,72.1%,47%
O=C(CN1CCN(c2cc3c(cc2F)c(=O)c(C(=O)N/N=C/c2ccccc2O)cn3C2CC2)CC1)N/N=C\c1ccccc1O,28.2%,36.4%,25.4%,24.5%,0.87% (active),52%,22.6%,17.8%,7.83% (active),17.4%
O=C(/C=C/c1cc(-c2ccc3c(c2)OCO3)n[nH]1)c1ccc2c(c1)OCO2,94.6%,89.4%,86.6%,96.9%,97.5%,77.7%,72%,90.7%,99.2%,97.7%
COc1ccc(Cn2cc3c(c2-c2cc(OC)c(OC)c(OC)c2)CCc2cnoc2-3)cc1,22.8%,19.8%,35.8%,64.2%,4.4% (active),77.1%,24.7%,25.2%,36.3%,-27.7% (active)
C=C1CCC2C3(C)COC(c4ccccc4)OC3CCC2(C)C1/C=C/C1=CCOC1=O (stereo not given),74.6%,85.8%,64.3%,113%,93.6%,68.4%,63.6%,43.5%,94.3%,17.4%
COc1ccc(C2=C(c3cc(OC)c(OC)c(OC)c3)C(=O)CC2)cc1,14.2%,46.5%,47.8%,38.1%,0.331% (active),40%,-35.5% (active),24.7%,28.9%,-27.9% (active)
N/C(=N\S(=O)(=O)c1ccccc1)Nc1nc2ccccc2s1,87.9%,76.7%,91.1%,86.3%,107%,76.2%,73.2%,95.9%,95.4%,96.4%
C=C(C)[C@@H]1CC[C@]2(C(=O)N3CCNCC3)CC[C@]3(C)[C@H](CC[C@@H]4[C@@]5(C)C/C(=C/c6ccncc6)C(=O)C(C)(C)[C@@H]5CC[C@]43C)[C@@H]12,103%,95.7%,110%,107%,107%,95.8%,96.8%,102%,108%,113%
COc1cccc(CC(C)=C(c2ccc(OCCN(C)C)cc2)c2ccc(OCCN(C)C)cc2)c1,70%,31.3%,1.04% (active),3.07% (active),-64.9% (active),10.2%,-39.8% (active),-21.7% (active),-91% (active),-70.5% (active)
CC12CCC3C4(C)COC(c5ccccc5Cl)OC4CCC3(C)C1CC(C1=CCOC1=O)O2 (stereo not given),52.7%,59.5%,90.2%,78.3%,44.1%,85.7%,59.4%,64.1%,-89.9% (active),45%
COc1ccc(C2=CC(c3cc(OC)c(OC)c(OC)c3)NC(=O)N2)cc1OC (stereo not given),27.3%,64.3%,-9.67% (active),32.6%,1.25% (active),6.24% (active),-8.71% (active),19%,27.9%,-24.1% (active)
O=C(O)C1CCCCN1c1nc(Cl)nc(Cl)n1 (stereo not given),98.9%,89.1%,106%,101%,105%,106%,93.3%,101%,105%,106%
CCOC(=O)c1ccc2c(c1)c1c(C)c3cccnc3c(C)c1n2C,56.7%,53.1%,56.9%,72.7%,22.5%,67.9%,49.1%,67.7%,51.3%,50.3%
Cc1ccc(S(=O)(=O)/C(=C\c2ccc(Cl)cc2)C(=O)c2ccccc2)cc1,102%,97.9%,101%,104%,106%,94.6%,96.3%,106%,103%,102%
Cc1ccc(/C=C2\CN(C(=O)CCN3CCC(=NO)CC3)C/C(=C\c3ccc(C)cc3)C2=O)cc1,7.62% (active),81%,16.8%,46.9%,-42.5% (active),72.2%,-28.6% (active),50.8%,-15.5% (active),-35.4% (active)
